# Shiga inhibitor = A qHTS for Small Molecule Inhibitors of Shiga Toxin | Vero cells, Shiga toxin protein synthesis inhibition reporter | inhibition, % at 38.7 µM | 9.2% of 290,000 active | AID 2315, 2010; in the data active = inhibition mostly above about 28%, no sharp cut-off; inactive = mostly below about 43%; note: 0% is about no effect
# Cycloheximide cs = Cycloheximide Counterscreen for Small Molecule Inhibitors of Shiga Toxin; cell reporter, cycloheximide protein synthesis inhibition counterscreen; 12% of 300,000 active; max response, %; in the data active = max response mostly above about 13%, no sharp cut-off; inactive = mostly below about 14%; note: read at 38.3 µM for the half of the compounds with a filed dose; 0% is about no effect
# Tb PYK inh = qHTS of Trypanosoma Brucei Inhibitors; AID 624173, 2012; 0.12% of 410,000 active; Potency, µM (highest dose often 76.8 µM), for inactives: top-dose activity, negative = inhibition, hits mostly inhibitors; pyruvate kinase (Trypanosoma brucei), Q57TT1; TbPYK enzyme, Kinase-Glo Plus ATP luminescence, 45 min; note: potency is the fitted concentration of half-maximal effect; % is set by controls: 0 for no effect and ±100 for the full control effect; nearly all actives have a fitted effect of over 50% in size
#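 Readout: single end-point luminescence (Kinase-Glo Plus, 10 min). Reaction conditions were TbPYK/substrate plus 130 uM ADP, 45 min at RT, pH 7.2 TEA buffer. No-enzyme wells served as controls, and data were normalized before concentration-response fitting.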
# Sm TGR inh = qHTS Assay for the Inhibitors of Schistosoma Mansoni Peroxiredoxins. purified TGR, DTNB reduction, TNB absorbance 405 nm. AID 485364, 2010. Potency, µM (series often up to 114 µM), for inactives: at the highest dose activity change, negative = inhibition, actives largely listed as inhibitors. 3% of 360,000 active; note: potency is the fitted concentration of half-maximal effect; % is set by controls: 0 for no effect and ±100 for the full control effect; nearly all actives have a fitted effect of over 60% in size
#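 Kinetic colorimetric format: TGR-catalysed, NADPH-driven DTNB reduction monitored via TNB absorbance. Enzyme dispensed at 20 nM; compound exposure 15 min at room temperature before reaction start.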
# FBPA Giardia inh = qHTS Assay for Inhibitors of Fructose-1,6-bisphosphate Aldolase from Giardia Lamblia | A8B2U2 | purified Giardia FBPA | Potency, µM (highest dose often 59.6 µM), for the others: at the top dose activity, negative = inhibition, actives largely listed as inhibitors | 0.71% of 290,000 active | AID 2451, 2010; note: potency is the fitted concentration of half-maximal effect; % is set by controls: 0 for no effect and ±100 for the full control effect; nearly all actives have a fitted effect of over 55% in size
#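 40 nM FBPA preincubated 10 min at RT with compound (up to 57.5 uM final), then substrate plus GAPDH/TPI/NAD/arsenate coupling and diaphorase/resazurin added. Fluorescence read after 20 min at RT, 525/598 nm.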
# LmPK inh = qHTS Assay for Inhibitors of Leishmania Mexicana Pyruvate Kinase (LmPK). Q27686. purified LmPK, Kinase-Glo ATP luminescence, 1 h. Potency, µM (doses to about 57.5 µM), without a hit: top-dose activity change, negative = inhibition, hits mostly inhibitors. 0.37% of 290,000 active; note: potency is the fitted concentration of half-maximal effect; % is set by controls: 0 for no effect and ±100 for the full control effect
# Target sequence (Q27686 whole entry, looked up): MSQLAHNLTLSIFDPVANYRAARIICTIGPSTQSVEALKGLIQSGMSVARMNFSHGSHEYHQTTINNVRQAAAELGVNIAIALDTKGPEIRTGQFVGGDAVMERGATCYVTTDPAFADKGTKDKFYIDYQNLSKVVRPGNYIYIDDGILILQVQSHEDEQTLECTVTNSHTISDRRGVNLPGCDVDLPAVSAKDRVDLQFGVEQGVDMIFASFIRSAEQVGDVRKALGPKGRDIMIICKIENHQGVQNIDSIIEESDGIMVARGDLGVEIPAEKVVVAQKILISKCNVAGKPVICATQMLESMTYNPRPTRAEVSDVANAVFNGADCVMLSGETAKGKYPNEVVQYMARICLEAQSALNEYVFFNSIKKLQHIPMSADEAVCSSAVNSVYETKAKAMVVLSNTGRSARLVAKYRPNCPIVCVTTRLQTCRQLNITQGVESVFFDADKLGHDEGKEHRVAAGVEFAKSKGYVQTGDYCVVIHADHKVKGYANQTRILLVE
#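 Purified LmPK (0.1 nM) with 0.5 mM PEP and 0.1 mM ADP in imidazole buffer pH 7.2 with MgCl2/KCl, 1 h at room temperature. ATP formed was read by luciferase luminescence and normalized to no-enzyme and uninhibited controls.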
# The depositor's hits bear a star; u = inconclusive; x = no result given. This is one part of a sample in which hits are shown more often than they occur. Unless noted, calls come from the whole dose curve; as a rule, active = well fitted curve in the direction sought with a large enough effect; inconclusive = small, poorly fitted or top-dose-only effect, or another doubt; inactive = no such curve, though single readings can be large; an effect the other way counts as inactive or inconclusive.
SMILES,Shiga inhibitor,Cycloheximide cs,Tb PYK inh,Sm TGR inh,FBPA Giardia inh,LmPK inh
O=C(CCc1nnc(CCc2c[nH]c3ccccc23)o1)NC1CCC1,180*,53*,-26%,-16%,2%,-2%
CN(CCc1cn[nH]c1)C(=O)CC1C(=O)NCCN1Cc1ccccc1C(F)(F)F (centres undefined),31,-3,-4%,35µM*,-29%,6%
CCc1cc2c(-c3ccccc3)cc(=O)oc2c2c1OCN(Cc1ccc(F)cc1)C2,x,x,-4%,1%,x,x
COc1ccc(CCNC(=O)C/C(C)=N/NC(=O)c2cnccn2)cc1,41*,36*,-3%,-15%,10%,-3%
O=C(Cc1cccs1)NCc1ccc(F)cc1,34,22*,11%,0%,5%,3%
CC(/C=N/NC(=O)c1ccncc1)=C\c1ccc(C(C)C)cc1,128*,52*,-4%,-1%,6%,0%
O=C(N/N=C/c1cccc(O)c1)c1cc(-c2ccccc2)nc2ccccc12,22,9,3%,14%,4%,-4%
O=C(Nc1ccc(C(=O)N2CCCC2)cc1)c1cc(F)c(F)cc1Cl,x,x,-3%,x,x,x
CC(C)(C)C1CCc2c(sc(NC(=O)c3ccncc3)c2C(N)=O)C1 (centres undefined),11,16*,11%,-14%,7%,0%
COn1c(=O)c(-c2ccc(F)cc2)[n+]([O-])c2ccccc21,3,-2,1%,-25%,-10%,3%
CCCNC(=O)COC(=O)/C=C/c1ccc2c(c1)OCO2,39,4,3%,-19%,11%,-4%
CC(C)(C)C(=O)Nc1cc2nn(-c3ccccc3)nc2cc1Cl,86*,47*,1%,-7%,-1%,u
COC(=O)C1=C(O)/C(=C\c2ccc(CNC(=O)C(=O)Nc3ccc(C)cc3)o2)N=C1C,15,11,-1%,18µM*,u,3%
COc1ccc(C(=S)N2CCC(C(N)=O)CC2)cc1Br,-7,0,-16%,0%,u,0%
CC(C)c1ccc(Nc2c(-c3ccccn3)nc3ccccn23)cc1,x,x,0%,-4%,x,x
c1ccc(C2=Nc3ccccc3OC2)cc1,43,21*,-3%,50µM*,-9%,u
Cc1cc(Cl)c2oc(C(=O)N3CCN(C(=O)c4ccco4)CC3)c(C)c2c1,65*,38*,0%,u,5%,7%
O=C(NCc1ccccc1)c1cnc(N2CCCCC2)c2ccccc12,x,x,0%,-1%,x,x
Cc1cc(C)cc(Nc2ncc3c(n2)CC(c2ccco2)CC3=O)c1 (centres undefined),-2,7,1%,50µM*,-4%,-1%
O=C(NNC(=O)c1ccc2c(c1)OCO2)NC12CC3CC(CC(C3)C1)C2,-5,-3,-7%,4%,3%,-1%
O=[N+]([O-])c1ccccc1OCCCOc1cccc2cccnc12,x,29*,-2%,1%,-28%,6%
O=C1c2oc3ccccc3c(=O)c2C(c2ccc(O)cc2)N1Cc1ccc2c(c1)OCO2 (centres undefined),x,x,0%,7%,x,x
O=C(NCc1cc(C(F)(F)F)cc(C(F)(F)F)c1)c1cc(-c2cc(F)ccc2OCC2CCCO2)n[nH]1 (centres undefined),x,x,8%,x,x,x
O=C(NCC1CCCO1)c1cc(-c2ccc(Cl)cc2Cl)on1 (centres undefined),75*,52*,0%,-12%,x,2%
CCn1nc(C)c(Br)c1-c1nc(-c2ccc(C)cc2)no1,7,1,2%,2%,4%,0%
N#Cc1c(-c2ccc(F)cc2)ccnc1N1CCOCC1,27,19*,-1%,0%,3%,1%
CCOc1ccccc1N(C)C(=O)c1cc(S(=O)(=O)NCCc2ccc(Cl)cc2)ccc1F,x,x,0%,1%,x,x
Cc1ccc(/C=N/Nc2cccc(C(=O)O)c2)s1,126*,86*,-16%,-10%,12%,-6%
O=C(Nc1cccc(C(=O)O)c1)/C(=C\c1ccco1)NC(=O)c1ccc(Br)o1,-8,-4,u,50µM*,-5%,-3%
